# Screens from PubChem.
# G9a block = blocks human histone lysine methyltransferase G9a. AID 504332. G9a H3K9 monomethylation, AlphaScreen, 2 h. actives 8.8% (n = 350,000). Potency, µM (titrated, usually from 102 µM), without a hit: top-dose activity, negative = inhibition, usual class: inhibitors. Q96KQ7; also: % is scaled to controls: 0 for no effect and ±100 for the full control effect; nearly all actives have a fitted effect of over 75% in size
# Target sequence (Q96KQ7 913-1193 limits assumed): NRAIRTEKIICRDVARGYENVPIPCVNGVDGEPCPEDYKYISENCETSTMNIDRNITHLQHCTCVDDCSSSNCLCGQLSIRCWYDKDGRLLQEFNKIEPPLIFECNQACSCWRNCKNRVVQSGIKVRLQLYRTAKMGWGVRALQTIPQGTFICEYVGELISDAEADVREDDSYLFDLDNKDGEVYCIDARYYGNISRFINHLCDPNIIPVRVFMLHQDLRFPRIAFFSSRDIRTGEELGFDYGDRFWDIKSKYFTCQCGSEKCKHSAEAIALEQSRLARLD
#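 Step 1: enzyme (final 20 nM) with compound, 15 min RT. Step 2: substrate peptide 500 nM and SAM 20 uM, 2 h RT. Step 3: anti-H3K9me1 antibody and AlphaScreen beads, 10 min, then plate read.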
# HP1b binding inh = HP1-beta chromodomain-methylated histone interaction inhibition; P83916; AlphaScreen HP1-beta / biotin-H3K9me3 peptide binding; AID 540317; Potency, µM (highest dose often 114 µM), without a hit: top-dose activity change, negative = inhibition, actives largely listed as inhibitors; actives 0.56% (n = 390,000); also: nearly all actives have a fitted effect of over 70% in size
# Target sequence (P83916 whole entry, looked up): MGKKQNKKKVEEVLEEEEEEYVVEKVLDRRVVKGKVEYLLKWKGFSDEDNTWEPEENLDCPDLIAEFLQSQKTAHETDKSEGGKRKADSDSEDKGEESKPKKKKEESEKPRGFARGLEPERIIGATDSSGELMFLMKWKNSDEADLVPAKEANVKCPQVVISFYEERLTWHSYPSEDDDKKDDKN
#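 HP1-beta protein (50 nM final) preincubated 30 min at room temperature with biotinylated H3(1-18)K9me3 peptide (50 nM) in PBS pH 7.4, 0.01% Tween-20, then compound added for 30 min. AlphaScreen streptavidin donor/nickel chelate acceptor beads (10 ug/mL final), 30 min dark, luminescence read.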
# JMJD2A Tudor = inhibitors of human JMJD2A Tudor domain; O75164; AlphaScreen JMJD2A-Tudor / H3K4me3 peptide binding; Potency, µM (series often up to 114 µM), without a hit: at the top dose activity change, negative = inhibition, actives largely listed as inhibitors; actives 4.4% (n = 390,000); AID 504339; also: % is scaled to controls: 0 for no effect and ±100 for the full control effect; nearly all actives have a fitted effect of over 50% in size
# L3MBTL1 block = blocks human L3MBTL1; Q9Y468; Potency, µM (series often up to 57.1 µM), for the others: at the top dose activity, negative = inhibition, hits mostly inhibitors; actives 0.66% (n = 230,000); AlphaScreen L3MBTL1–H3K9me1 peptide binding; also: % is scaled to controls: 0 for no effect and ±100 for the full control effect; nearly all actives have a fitted effect of over 60% in size
#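 L3MBTL1 (50 nM) pre-complexed 30 min with biotinylated H3(1-15)K9me1 peptide (75 nM), then compounds added for 30 min at room temperature; AlphaScreen streptavidin donor/nickel chelate acceptor beads (10 ug/mL final) read after 30 min dark incubation.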
# GLS inh = glutaminase GLS (human) inhibition | Potency, µM (series often up to 45.5 µM), without a hit: top-dose activity change, negative = inhibition, hits mostly inhibitors | AID 624170 | GLS enzymatic activity, qHTS titration | actives 0.21% (n = 410,000) | O94925; also: % is scaled to controls: 0 for no effect and ±100 for the full control effect
#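 Human kidney-isoform GLS in 45 mM KH2PO4 pH 8.2, 0.02% Tween-20, with compound, started with 1mM L-Glutamine (added stock). Glutamate oxidase/HRP/Amplex red coupled fluorescence read at start and after 30 min at RT.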
# BAZ2B block = blocks human BAZ2B. AlphaScreen BAZ2B-H3K14Ac peptide displacement. Potency, µM (highest dose often 114 µM), for inactives: top-dose activity change, negative = inhibition, usual class: inhibitors. actives 4.4% (n = 360,000). AID 504333; also: % is scaled to controls: 0 for no effect and ±100 for the full control effect; nearly all actives have a fitted effect of over 60% in size
#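 AlphaScreen displacement of biotin-H3(5-23)K14Ac peptide (50 nM final) from BAZ2B (50 nM final) in PBS pH 7.4, 0.01% Tween-20; complex preformed 30 min RT, then compounds (top 110 uM) 30 min RT, beads 20 min dark.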
# Active calls of the source: *; ? = inconclusive; . = no result shown; ! = not active in a repeat; [ ] = dose if it differs, or a comment. A selection: hits, their analogues and other compounds. The true share with any hit is near 10%. Calls follow the shape of the dose curve; as a rule, active = well fitted curve in the direction sought with a large enough effect; inconclusive = small, poorly fitted or top-dose-only effect, or another doubt; inactive = no such curve, though single readings can be large; an effect the other way counts as inactive or inconclusive. Potency is read from the fitted curve at half-maximal effect.
SMILES,G9a block,HP1b binding inh,JMJD2A Tudor,L3MBTL1 block,GLS inh,BAZ2B block
CCC(=O)N1CCc2cc(CNC(=O)c3ccc(OC)cc3)ccc21,6%[59 µM],10%,-12%,.,-12%,-5%
Cc1ccc(Cn2c(SCC(=O)C(C)(C)C)nc3ccsc3c2=O)cc1,-1%[59 µM],33%,-9%,.,-5%,-8%
CCC(=O)N1N=C(c2ccc(Cl)cc2)CC1c1ccco1 (configuration not stated),10%,3%,-26%,-16%,-8%,-35%
COc1ccc(C2CC(=O)Nc3c2c(=O)[nH]c2nc4ccccc4n32)cc1 (configuration not stated),13%[59 µM],36%,-1%,.,5%,-5%
Cc1cc(-n2nc3ccccc3n2)c(O)c([N+](=O)[O-])c1,79µM*,-7%,-29%,-6%,0%,-35%
CCn1c(CN2CCC(C)CC2)nc2cc(NC(=O)COc3ccc([N+](=O)[O-])cc3)ccc21,2%[59 µM],50%,-11%,.,-16%,-11%
O=[N+]([O-])c1ccccc1CNC1CCCCCC1,22µM*,?,50µM*,-4%,3%,?
Cc1ccccc1CNC(=O)c1ccc2nc(SCc3ccc(F)cc3)n(C)c2c1,?,26%,-11%,.,3%,-33%
Cc1ccc(C)c(CN2C(=O)c3ccccc3S(=O)(=O)c3ccc(C(=O)N4CCN(c5ccccc5F)CC4)cc32)c1,-5%[59 µM],31%,-18%,.,4%,-14%
CCOCC(=O)Nc1nnc(Cc2ccc(OC)c(OC)c2)s1,16µM*,-19%,-16%,5%,3%,-16%
Cc1ccc(C(=O)Nc2nc(-c3ccco3)c(-c3ccco3)s2)o1,14µM*,50µM*,?,?,7%,20µM*
CCN(C(=O)CSc1ncccn1)c1c(N)n(Cc2ccccc2)c(=O)[nH]c1=O,50µM*,21%,-17%,2%,4%,-6%
CCC1CCCCN1C(=O)CSc1nc2ncccc2[nH]1 (configuration not stated),.,?,50µM*,.,3%,-27%
NNCCc1ccccc1,19µM*!,20%,79µM*,5%,18%,-17%
CCC(c1nnnn1Cc1ccco1)N(CCc1ccccc1)Cc1cc2cc(C)ccc2[nH]c1=O (configuration not stated),40µM*,11%,-16%,-3%,12%,-34%
Cn1nnc2c(NCCc3ccccc3)ncnc21,3%[59 µM],29%,-5%,.,2%,4%
COc1ccc2c(c1)c(C(=O)CN1CCN(Cc3ccccc3)CC1)c(C)n2C,.,22%,-19%,-2%,-2%,-4%
COc1ccccc1OCCOc1ccc(/C=C2/C(=N)N3OC(C)=CC3=NC2=O)cc1OC,71µM*,11%,-36%,0%,8%,-26%
CN(C)c1ncc2ncc(=O)n(C)c2n1,7%[12.7 µM],.,.,.,.,.
NC(=O)C1CCN(C(=O)CN2CCN(c3cccc(C(F)(F)F)c3)CC2)CC1,-25%,-4%,89µM*,4%,22%,2%
O=C(O)c1cc(-c2ccccc2)n(-c2ccccc2C(=O)O)n1,?,-4%,28µM*,22%,15%,12%
Cc1ccc2nc3sc(C(=O)Nc4ccc(F)cc4)cc3cc2c1,-50%[12.7 µM],16%[57 µM],40µM*,-2%,4%,?
COc1ccc(CN2CCNC(=O)C2CC(=O)N(C)Cc2nc(C)cs2)c(OC)c1 (configuration not stated),50µM*,9%,-8%,.,-1%,-33%
Clc1ccc2c(c1)-c1ccccc1C1=NCCN12,.,.,.,.,-4%,.
